Measurements published in the supplement of paper PMC8728848.
The entries come from a sample that favours the strongest signals as a whole.

Key:
Assay in all cases: glycan array binding signal (z-score within array); higher = stronger binding
Settings in all cases: glycan notation: IUPAC condensed, linker removed
[1] = target: Fuc(a1-2)Gal(b1-3)GlcNAc(b1-2)Man(a1-3)[Fuc(a1-2)Gal(b1-3)GlcNAc(b1-2)Man(a1-6)]Man(b1-4)GlcNAc(b1-4)GlcNAc
In short: (§1)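 Glycan array data came from 3228 arrays in the Consortium for Functional Glycomics database, and only arrays with an available protein sequence were kept. Glycan names were put into IUPAC-condensed notation, and columns mapping to the same glycan were averaged. The binding signal is a within-array Z-score, averaged across arrays of one protein sequence run at different concentrations or buffers and across linkers. A negative Z-score can be read as non-binding.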

[2] = target: Fuc(a1-2)Gal(b1-3)GlcNAc(b1-2)Man(a1-3)[Fuc(a1-2)Gal(b1-3)GlcNAc(b1-2)Man(a1-6)]Man(b1-4)GlcNAc(b1-4)[Fuc(a1-6)]GlcNAc
In short: as §1

Fuc(a1-2)Gal(b1-4)GlcNAc = target: Fuc(a1-2)Gal(b1-4)GlcNAc
In short: as §1

[3] = target: Fuc(a1-2)Gal3S(b1-4)GlcNAc
In short: as §1

[4] = target: Fuc(a1-2)[GalNAc(a1-3)]Gal(b1-4)GlcNAc(b1-3)Gal(b1-4)GlcNAc
In short: as §1

[5] = target: Fuc(a1-2)[GalNAc(a1-3)]Gal(b1-4)GlcNAc(b1-6)GalNAc
In short: as §1

[6] = target: Fuc(a1-2)[GalNAc(a1-4)]Gal(b1-4)GlcNAc
In short: as §1

[7] = target: Fuc(a1-2)[GalNAc(b1-3)]Gal
In short: as §1

[8] = target: Gal(a1-3)Gal(b1-3)GlcNAc(b1-6)GalNAc
In short: as §1

[9] = target: Gal(a1-3)Gal(b1-4)GlcNAc(b1-6)GalNAc
In short: as §1

[10] = target: Gal(a1-4)Gal(b1-3)GlcNAc(b1-2)Man(a1-3)[Gal(a1-4)Gal(b1-3)GlcNAc(b1-2)Man(a1-6)]Man(b1-4)GlcNAc(b1-4)GlcNAc
In short: as §1

[11] = target: Gal(a1-4)Gal(b1-4)GlcNAc(b1-3)Gal(b1-4)Glc
In short: as §1

Gal(b1-3)GlcNAc(b1-2)Man = target: Gal(b1-3)GlcNAc(b1-2)Man
In short: as §1

[12] = target: Gal(b1-3)GlcNAc(b1-2)Man(a1-3)[GlcNAc(b1-4)][Gal(b1-3)GlcNAc(b1-2)Man(a1-6)]Man(b1-4)GlcNAc(b1-4)GlcNAc
In short: as §1

[13] = target: Gal(b1-3)GlcNAc(b1-6)GalNAc
In short: as §1

Gal3S(b1-4)Glc = target: Gal3S(b1-4)Glc
In short: as §1

[14] = target: GalNAc(b1-3)Gal(a1-4)Gal(b1-4)GlcNAc
In short: as §1

[15] = target: GalNAc(b1-3)Gal(a1-6)Gal(b1-4)Glc
In short: as §1

[16] = target: GlcNAc(b1-2)Man(a1-3)[GlcNAc(b1-4)][GlcNAc(b1-2)Man(a1-6)]Man(b1-4)GlcNAc(b1-4)GlcNAc
In short: as §1

[17] = target: GlcNAc(b1-2)[GlcNAc(b1-6)]Man(a1-6)[GlcNAc(b1-2)Man(a1-3)]Man(b1-4)GlcNAc(b1-4)GlcNAc
In short: as §1

[18] = target: GlcNAc(b1-3)Gal(b1-4)GlcNAc
In short: as §1

[19] = target: GlcNAc(b1-3)Gal(b1-4)GlcNAc(b1-3)Gal(b1-4)GlcNAc(b1-3)Gal(b1-4)GlcNAc(b1-2)Man(a1-3)[GlcNAc(b1-3)Gal(b1-4)GlcNAc(b1-3)Gal(b1-4)GlcNAc(b1-3)Gal(b1-4)GlcNAc(b1-2)Man(a1-6)]Man(b1-4)GlcNAc(b1-4)[Fuc(a1-6)]GlcNAc
In short: as §1

[20] = target: GlcNAc(b1-3)Gal(b1-4)GlcNAc(b1-3)Gal(b1-4)GlcNAc(b1-3)Gal(b1-4)GlcNAc(b1-3)Gal(b1-4)GlcNAc(b1-2)Man(a1-3)[GlcNAc(b1-3)Gal(b1-4)GlcNAc(b1-3)Gal(b1-4)GlcNAc(b1-3)Gal(b1-4)GlcNAc(b1-3)Gal(b1-4)GlcNAc(b1-2)Man(a1-6)]Man(b1-4)GlcNAc(b1-4)GlcNAc
In short: as §1

[21] = target: GlcNAc(b1-3)Gal(b1-4)GlcNAc(b1-3)Gal(b1-4)GlcNAc(b1-3)Gal(b1-4)GlcNAc(b1-3)Gal(b1-4)GlcNAc(b1-2)Man(a1-3)[GlcNAc(b1-3)Gal(b1-4)GlcNAc(b1-3)Gal(b1-4)GlcNAc(b1-3)Gal(b1-4)GlcNAc(b1-3)Gal(b1-4)GlcNAc(b1-2)Man(a1-6)]Man(b1-4)GlcNAc(b1-4)[Fuc(a1-6)]GlcNAc
In short: as §1

GlcNAc(b1-6)GalNAc = target: GlcNAc(b1-6)GalNAc
In short: as §1

Kdn(a2-3)Gal(b1-3)GlcNAc = target: Kdn(a2-3)Gal(b1-3)GlcNAc
In short: as §1

[22] = target: Man(a1-2)Man(a1-3)[Man(a1-2)Man(a1-6)]Man(a1-6)[Man(a1-2)Man(a1-2)Man(a1-3)]Man(b1-4)GlcNAc(b1-4)GlcNAc
In short: as §1

Neu5Ac(a2-3)Gal = target: Neu5Ac(a2-3)Gal
In short: as §1

[23] = target: Neu5Ac(a2-3)Gal(b1-3)GlcNAc(b1-6)GalNAc
In short: as §1

[24] = target: Neu5Ac(a2-3)Gal(b1-3)[Fuc(a1-4)]GlcNAc(b1-3)Gal(b1-3)[Fuc(a1-4)]GlcNAc
In short: as §1

[25] = target: GlcNAc(b1-2)[GlcNAc(b1-4)]Man(a1-3)[GlcNAc(b1-4)][GlcNAc(b1-2)Man(a1-6)]Man(b1-4)GlcNAc(b1-4)GlcNAc
In short: as §1

GlcNAc(b1-3)Gal(b1-4)Glc = target: GlcNAc(b1-3)Gal(b1-4)Glc
In short: as §1

[26] = target: GlcNAc(b1-3)Gal(b1-4)GlcNAc(b1-6)[Gal(b1-3)]GalNAc
In short: as §1

[27] = target: GlcNAc(b1-4)GlcNAc(b1-4)GlcNAc(b1-4)GlcNAc(b1-4)GlcNAc(b1-4)GlcNAc
In short: as §1

Man(b1-4)GlcNAc = target: Man(b1-4)GlcNAc
In short: as §1

[28] = target: Neu5Ac(a2-3)Gal(b1-3)GalNAc
In short: as §1

Neu5Ac(a2-3)Gal(b1-4)Glc = target: Neu5Ac(a2-3)Gal(b1-4)Glc
In short: as §1

[29] = target: Neu5Ac(a2-3)Gal(b1-4)GlcNAc(b1-3)Gal(b1-3)GlcNAc
In short: as §1

[30] = target: Neu5Ac(a2-3)Gal(b1-4)[Fuc(a1-3)]GlcNAc
In short: as §1

[31] = target: Neu5Ac(a2-6)Gal(b1-4)GlcNAc(b1-3)Gal(b1-4)GlcNAc(b1-2)Man(a1-3)[Neu5Ac(a2-6)Gal(b1-4)GlcNAc(b1-3)Gal(b1-4)GlcNAc(b1-2)Man(a1-6)]GalNAc
In short: as §1

[32] = target: Neu5Ac(a2-8)Neu5Ac(a2-8)Neu5Ac
In short: as §1

[33] = target: Neu5Ac(a2-8)Neu5Gc(a2-3)Gal(b1-4)GlcNAc
In short: as §1

Neu5Gc(a2-6)GalNAc = target: Neu5Gc(a2-6)GalNAc
In short: as §1

B1: DC-ASGPR Long (Homo sapiens) (protein)
chain: MTRTYENFQYLENKVKVQGFKNGPLPLQSLLQRLRSGPCHLLLSLGLGLLLLVIICVVGFQNSKFQRDLVTLRTDFSNFTSNTVAEIQALTSQGSSLEETIASLKAEVEGFKQERQAGVSELQEHTTQKAHLGHCPHCPSVCVPVHSEMLLRVQQLVQDLKKLTCQVATLNNNASTEGTCCPVNWVEHQDSCYWFSHSGMSWAEAEKYCQLKNAHLVVINSREEQNFVQKYLGSAYTWMGLSDPEGAWKWVDGTDYATGFQNWKPGQPDDWQGHGLGGGEDCAHFHPDGGWNDDVCQRPYHWVCEAGLGQTSQESH
- glycan array binding signal (z-score) [1]: -1.26
- glycan array binding signal (z-score) [2]: -0.382
- glycan array binding signal (z-score) (Fuc(a1-2)Gal(b1-4)GlcNAc): -0.356
- glycan array binding signal (z-score) [3]: 0.826
- glycan array binding signal (z-score) [4]: -0.618
- glycan array binding signal (z-score) [5]: 5.11
- glycan array binding signal (z-score) [6]: 3.67
- glycan array binding signal (z-score) [7]: 5.95
- glycan array binding signal (z-score) [8]: 3.07
- glycan array binding signal (z-score) [9]: 3.58
- glycan array binding signal (z-score) [10]: -0.383
- glycan array binding signal (z-score) [11]: -0.788
- glycan array binding signal (z-score) (Gal(b1-3)GlcNAc(b1-2)Man): -0.186
- glycan array binding signal (z-score) [12]: -0.269
- glycan array binding signal (z-score) [13]: 5.68
- glycan array binding signal (z-score) (Gal3S(b1-4)Glc): -0.075
- glycan array binding signal (z-score) [14]: 3.37
- glycan array binding signal (z-score) [15]: 3.13
- glycan array binding signal (z-score) [16]: -0.323
- glycan array binding signal (z-score) [17]: 5.41
- glycan array binding signal (z-score) [18]: -0.433
- glycan array binding signal (z-score) [19]: 0.194
- glycan array binding signal (z-score) [20]: 0.068
- glycan array binding signal (z-score) [21]: 1.61
- glycan array binding signal (z-score) (GlcNAc(b1-6)GalNAc): 3.43
- glycan array binding signal (z-score) (Kdn(a2-3)Gal(b1-3)GlcNAc): -0.092
- glycan array binding signal (z-score) [22]: -0.746
- glycan array binding signal (z-score) (Neu5Ac(a2-3)Gal): -0.419
- glycan array binding signal (z-score) [23]: 4.59
- glycan array binding signal (z-score) [24]: -0.273

B2: Sebin2 (Coprinopsis cinerea), A8PE78 (protein)
chain: MTTPFYAYCHNVQDDNTWRLGLVFANRSTADEWWRAISEATSSIPITKSITRVTPQYYTHDIRVWNMYNFFVDGNIKSISDKFRGRLFITLEYDRSGRGVSVFPPLHIVDHVSGNWYYIRSKTAPHLFWFYDETRNAIYASKEKRTRFKVSIRNPSPQTPKDAIMINSDDVVIHIKESLYVGVDSYLGHIIPTRAYRTFKFGELEGGAIAGIEVAENAEERCSSTFDGASLYFVGPDSSSPGEPWELV
- glycan array binding signal (z-score) [25]: 2.76
- glycan array binding signal (z-score) (GlcNAc(b1-3)Gal(b1-4)Glc): -0.04
- glycan array binding signal (z-score) [26]: -0.253
- glycan array binding signal (z-score) [27]: -0.328
- glycan array binding signal (z-score) (Man(b1-4)GlcNAc): -0.209
- glycan array binding signal (z-score) [28]: 6.35
- glycan array binding signal (z-score) (Neu5Ac(a2-3)Gal(b1-4)Glc): 8.35
- glycan array binding signal (z-score) [29]: 0.2
- glycan array binding signal (z-score) [30]: -0.437
- glycan array binding signal (z-score) [31]: -0.35
- glycan array binding signal (z-score) [32]: 0.72
- glycan array binding signal (z-score) [33]: -0.304
- glycan array binding signal (z-score) (Neu5Gc(a2-6)GalNAc): -0.242
